Reference: PubChem BioAssay (NCATS)
Values without a mark were called inactive. Records with an inconclusive call do not appear. The source made the active and inactive calls. Unless noted, the call rests on the fitted dose curve; in most records, active means well fitted curve in either direction with a large enough effect (not every such curve was filed as active); inconclusive means small, poorly fitted or top-dose-only effect, or another doubt; inactive means flat fitted curve, though single readings scatter.

What was measured:
[1] = target: Lysosomal acid glucosylceramidase (Homo sapiens) (UniProt P04062); assay: Glucocerebrosidase-p2 (AID 348; in the data active means potency below about 10 µM; further: potency means the concentration at half of the fitted maximal effect); conditions: purified GBA, blue fluorogenic substrate, 40 min
Sequence of Lysosomal acid glucosylceramidase (Homo sapiens) (P04062 whole entry, looked up): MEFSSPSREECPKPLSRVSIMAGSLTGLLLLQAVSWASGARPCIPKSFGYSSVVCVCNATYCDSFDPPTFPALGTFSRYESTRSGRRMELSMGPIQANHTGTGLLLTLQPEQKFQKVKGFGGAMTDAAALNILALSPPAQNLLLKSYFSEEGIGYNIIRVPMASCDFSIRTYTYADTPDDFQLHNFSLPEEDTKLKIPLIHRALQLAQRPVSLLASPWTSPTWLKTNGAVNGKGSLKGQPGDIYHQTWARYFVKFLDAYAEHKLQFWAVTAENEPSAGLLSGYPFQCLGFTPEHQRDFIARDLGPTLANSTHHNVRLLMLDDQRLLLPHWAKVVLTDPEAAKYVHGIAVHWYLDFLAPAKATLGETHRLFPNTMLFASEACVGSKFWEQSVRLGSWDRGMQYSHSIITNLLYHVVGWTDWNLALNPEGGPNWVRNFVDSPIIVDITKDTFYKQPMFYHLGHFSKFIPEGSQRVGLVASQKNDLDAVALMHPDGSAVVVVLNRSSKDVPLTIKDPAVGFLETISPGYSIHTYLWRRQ
Method in brief: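 Normal human glucocerebrosidase (0.2 nM) with blue fluorogenic substrate (80 uM final) in citrate/phosphate pH 5.9 with 10mM sodium taurocholate, 0.01% tween-20; 40 min RT, NaOH/glycine stop; fluorescence Ex 365/Em 440; AC50 from a titration from 0.6 nM upwards.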

[2] = AP1 Signaling Pathway (AID 357); conditions: ME-180 AP-1-bla reporter, EGF-induced, beta-lactamase ratio, 5 h; at 7.69 µM (top of the series) unless noted;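 further: ME-180 reporter cells stimulated with EGF at its EC50 level; on the % scale 0 is the no-effect control and ±100 the full control effect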
Method in brief: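 Read-out was the 460nm/530nm emission ratio (excitation 405nm) after CCF4 loading for 2.5 hours at room temperature. Cells carried an AP-1-driven beta-lactamase reporter, were stimulated with EC50 EGF plus compound for 5 hours, and AC50 values came from titrations.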

[3] = target: Cytochrome P450 1A2 (Homo sapiens) (UniProt P05177); assay: p450-cyp1a2 (AID 410; calls by dose curve; further: potency means the concentration at half of the fitted maximal effect;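 on activity change, negative = inhibition: -100% = full effect of reference inhibitor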); conditions: recombinant CYP1A2, luciferin-ME demethylation, luminescence; series mostly up to 11.4 µM
Sequence of Cytochrome P450 1A2 (Homo sapiens) (P05177 whole entry, looked up): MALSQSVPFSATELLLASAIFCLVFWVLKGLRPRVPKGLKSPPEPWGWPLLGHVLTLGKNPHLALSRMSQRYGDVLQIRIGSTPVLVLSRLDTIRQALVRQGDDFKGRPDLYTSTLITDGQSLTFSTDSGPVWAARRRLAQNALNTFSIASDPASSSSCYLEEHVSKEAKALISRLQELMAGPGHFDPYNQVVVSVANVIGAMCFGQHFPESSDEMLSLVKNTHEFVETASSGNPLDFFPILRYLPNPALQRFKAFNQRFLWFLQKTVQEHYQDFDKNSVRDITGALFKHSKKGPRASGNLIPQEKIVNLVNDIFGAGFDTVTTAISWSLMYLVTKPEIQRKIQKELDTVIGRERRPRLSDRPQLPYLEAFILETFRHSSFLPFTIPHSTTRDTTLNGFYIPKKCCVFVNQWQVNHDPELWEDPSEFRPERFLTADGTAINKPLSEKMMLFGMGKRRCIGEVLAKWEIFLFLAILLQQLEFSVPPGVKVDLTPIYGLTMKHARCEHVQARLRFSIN
Method in brief: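 Luminescent demethylation readout: Luciferin-ME (100uM, equal to Km) turned over by 20nM CYP1A2 for 60 min at room temperature after NADPH regeneration addition, following 10 min compound preincubation. Normalization used 57 uM furafylline as full inhibition.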

[4] = NFAT Signaling Pathway (AID 444); conditions: Jurkat NFAT-bla M1, carbachol, beta-lactamase ratio, 5 h; at 7.69 µM (top of the series) unless noted;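 further: carbachol stimulus at about its EC50 of 1 µM final; on the % scale 0 is the no-effect control and ±100 the full control effect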
Method in brief: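 Read-out: CCF4 FRET ratio (460 nm/530 nm) after 1 h RT dye loading, used for %activity and AC50 from titration series. Cells: Jurkat NFAT-β-lactamase/M1 line, treated with compound plus 1 uM carbachol for 5 h, 37 °C.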

[5] = target: Glucocorticoid receptor (Homo sapiens) (UniProt P04150); assay: GR-GFP Redistribution (AID 450;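 active means compounds whose dose series gives a full or clear partial fitted curve of increased nuclear translocation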; further: potency means the concentration at half of the fitted maximal effect); conditions: U2OS GR-GFP nuclear translocation, laser cytometry, 2 h
Sequence of Glucocorticoid receptor (Homo sapiens) (P04150 whole entry, looked up, the tested form may be a part): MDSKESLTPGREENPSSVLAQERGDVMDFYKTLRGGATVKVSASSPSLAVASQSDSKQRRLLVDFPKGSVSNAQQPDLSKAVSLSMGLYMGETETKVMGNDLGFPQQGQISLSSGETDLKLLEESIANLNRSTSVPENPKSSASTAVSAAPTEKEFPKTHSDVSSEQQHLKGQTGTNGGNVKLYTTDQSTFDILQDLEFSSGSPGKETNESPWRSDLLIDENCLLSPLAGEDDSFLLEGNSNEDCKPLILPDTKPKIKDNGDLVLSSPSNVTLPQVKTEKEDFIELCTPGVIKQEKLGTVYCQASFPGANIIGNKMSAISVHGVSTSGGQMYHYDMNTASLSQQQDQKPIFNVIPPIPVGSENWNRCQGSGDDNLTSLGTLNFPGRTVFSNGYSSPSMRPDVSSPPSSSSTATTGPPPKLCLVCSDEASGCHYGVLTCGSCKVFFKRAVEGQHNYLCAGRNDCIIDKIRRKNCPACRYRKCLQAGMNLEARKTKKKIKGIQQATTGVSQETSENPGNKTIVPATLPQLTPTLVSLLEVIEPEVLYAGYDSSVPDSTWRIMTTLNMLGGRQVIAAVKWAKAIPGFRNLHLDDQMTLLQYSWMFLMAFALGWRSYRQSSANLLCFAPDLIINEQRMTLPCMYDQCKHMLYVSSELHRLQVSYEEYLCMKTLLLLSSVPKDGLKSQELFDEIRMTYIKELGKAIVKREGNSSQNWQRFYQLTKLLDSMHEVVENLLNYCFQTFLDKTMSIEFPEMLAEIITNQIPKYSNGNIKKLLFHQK

[6] = target: Glucocorticoid receptor (Homo sapiens) (UniProt P04150); assay: GR-EFC Redistribution (AID 451; calls by dose curve; further: potency means the concentration at half of the fitted maximal effect); conditions: CHO-K1 GR-EFC translocation, beta-gal luminescence, 2 h
Method in brief: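 Translocation of GR-ED fusion to nuclear EA restores b-gal, read by luminescence after 1 h room-temperature detection. Engineered CHO-K1 biosensor cells, 1,000/well, exposed 2 h at 37 C to titrations up to 46 uM final.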

[7] = target: Mitogen-activated protein kinase 10 (Mus musculus) (UniProt Q61831); assay: JNK3 AlphaScreen Assay (AID 530); conditions: JNK3 lysate, c-Jun phosphorylation; series mostly up to 11.4 µM;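 further: kinase came from lysate of stimulated human HepG2 cells; signal reports phosphorylation of biotinylated GST-cJun 1-79 at Ser73 with 10 µM ATP; on the % scale 0 is the no-effect control and ±100 the full control effect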
Method in brief: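 qHTS titrations with 15 min compound pre-incubation before adding ATP (10 uM final). Read-out: AlphaScreen of Ser73-phosphorylated biotin-GST-cJun using HepG2 lysate JNK3 activated by IL-1β and TNFα.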

[8] = target: 3',5'-cyclic-AMP phosphodiesterase 4B (Homo sapiens) (UniProt Q07343); assay: qHTS Assay for Inhibitors of PDE-IV (AID 607; active means well fitted activation curve with a large enough effect in the main read-out, with a control signal flat, not every such curve was filed as active; further: % of control where 0% means no effect); conditions: HEK293 ACTOne CNG channel cells, membrane potential fluorescence; series mostly up to 22.9 µM
Sequence of 3',5'-cyclic-AMP phosphodiesterase 4B (Homo sapiens) (Q07343 whole entry, looked up): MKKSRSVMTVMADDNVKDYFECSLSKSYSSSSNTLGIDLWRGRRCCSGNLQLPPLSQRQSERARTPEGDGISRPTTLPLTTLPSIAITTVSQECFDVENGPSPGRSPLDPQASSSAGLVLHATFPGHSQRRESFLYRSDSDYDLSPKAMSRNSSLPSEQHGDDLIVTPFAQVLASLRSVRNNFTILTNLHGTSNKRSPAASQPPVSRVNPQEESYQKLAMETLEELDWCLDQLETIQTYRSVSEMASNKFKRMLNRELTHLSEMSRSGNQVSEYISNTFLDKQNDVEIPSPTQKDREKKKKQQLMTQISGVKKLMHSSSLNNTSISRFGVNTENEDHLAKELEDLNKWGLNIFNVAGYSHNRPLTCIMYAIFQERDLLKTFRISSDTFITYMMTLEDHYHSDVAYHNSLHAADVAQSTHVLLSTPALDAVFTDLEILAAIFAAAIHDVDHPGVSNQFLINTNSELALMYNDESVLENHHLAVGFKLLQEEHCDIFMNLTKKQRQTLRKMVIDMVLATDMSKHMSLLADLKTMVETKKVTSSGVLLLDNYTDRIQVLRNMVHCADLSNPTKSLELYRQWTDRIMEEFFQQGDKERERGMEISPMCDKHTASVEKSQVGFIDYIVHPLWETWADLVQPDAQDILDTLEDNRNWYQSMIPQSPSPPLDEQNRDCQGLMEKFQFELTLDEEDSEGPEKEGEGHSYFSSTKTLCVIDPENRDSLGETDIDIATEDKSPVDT
Method in brief: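 Live HEK293 cells with a modified cyclic nucleotide-gated (CNG) channel report intracellular cAMP via membrane-potential dye fluorescence (ex 535/em 590 nm). Endogenous PDE-IV was targeted. Compounds were tested at up to 22.9 uM final; RO 20-1724 100 uM served as control.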

[9] = target: Cytochrome P450 2D6 (Homo sapiens) (UniProt P10635); assay: qHTS Assay for Inhibitors and Substrates of Cytochrome P450 2D6 (AID 891; active means well fitted curve in the direction sought with a large enough effect; an effect the other way counts as inactive or inconclusive; further: nearly all actives have a fitted effect of over 60% in size; further: potency means the concentration at half of the fitted maximal effect); conditions: recombinant CYP2D6, luciferin-ME EGE luminescence; series mostly up to 11.4 µM
Sequence of Cytochrome P450 2D6 (Homo sapiens) (P10635 whole entry, looked up): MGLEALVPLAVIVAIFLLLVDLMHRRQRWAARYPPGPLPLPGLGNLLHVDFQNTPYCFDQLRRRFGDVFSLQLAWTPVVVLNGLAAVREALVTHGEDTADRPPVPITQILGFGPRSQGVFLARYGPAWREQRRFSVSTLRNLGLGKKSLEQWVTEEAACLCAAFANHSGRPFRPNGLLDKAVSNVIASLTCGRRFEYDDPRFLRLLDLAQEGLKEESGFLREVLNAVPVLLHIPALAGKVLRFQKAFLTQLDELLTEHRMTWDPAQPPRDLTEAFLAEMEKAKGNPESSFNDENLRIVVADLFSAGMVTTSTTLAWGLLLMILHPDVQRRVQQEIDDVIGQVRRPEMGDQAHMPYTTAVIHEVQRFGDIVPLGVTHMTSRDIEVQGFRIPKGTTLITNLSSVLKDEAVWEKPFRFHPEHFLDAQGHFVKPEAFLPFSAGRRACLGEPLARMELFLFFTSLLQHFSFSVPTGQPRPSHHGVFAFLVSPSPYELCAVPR
Method in brief: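 Luminescent read-out of luciferin formed by 5 nM human CYP2D6 demethylating 30 uM Luciferin-ME EGE (Km level) over 60 min at room temperature after NADPH regeneration addition. Data normalized to full inhibition by 1.43 uM quinidine.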

[10] = target: Cytochrome P450 3A4 (Homo sapiens) (UniProt P08684); assay: qHTS Assay for Inhibitors and Substrates of Cytochrome P450 3A4 (AID 884; active means well fitted curve in the direction sought with a large enough effect; an effect the other way counts as inactive or inconclusive; further: potency means the concentration at half of the fitted maximal effect; nearly all actives have a fitted effect of over 50% in size); conditions: recombinant CYP3A4, Luciferin-PPXE luminescence; series mostly up to 57.1 µM
Sequence of Cytochrome P450 3A4 (Homo sapiens) (P08684 whole entry, looked up): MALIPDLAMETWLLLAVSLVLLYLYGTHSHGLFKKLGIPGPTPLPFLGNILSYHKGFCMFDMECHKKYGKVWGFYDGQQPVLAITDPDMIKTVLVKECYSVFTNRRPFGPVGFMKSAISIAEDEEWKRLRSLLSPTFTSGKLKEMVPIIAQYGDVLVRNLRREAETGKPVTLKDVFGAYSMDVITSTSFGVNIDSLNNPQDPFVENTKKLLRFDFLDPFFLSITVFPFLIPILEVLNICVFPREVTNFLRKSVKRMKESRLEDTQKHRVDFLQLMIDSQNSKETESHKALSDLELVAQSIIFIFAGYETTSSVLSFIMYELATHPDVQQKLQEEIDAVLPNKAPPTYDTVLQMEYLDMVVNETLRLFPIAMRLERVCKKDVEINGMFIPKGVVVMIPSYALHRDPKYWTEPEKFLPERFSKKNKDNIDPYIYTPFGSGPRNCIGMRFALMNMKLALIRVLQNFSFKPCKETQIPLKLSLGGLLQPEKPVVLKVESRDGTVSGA
Method in brief: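 Luminescent readout of luciferin produced by CYP3A4 (20 nM) dealkylation of Luciferin-PPXE, 25 uM (its KM). NADPH-driven reaction ran 60 min at RT after 10 min compound preincubation; data scaled to 57 uM ketoconazole as 100% inhibition.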

[11] = target: Cytochrome P450 3A4 (Homo sapiens) (UniProt P08684); assay: qHTS Assay for Activators of Cytochrome P450 3A4 (AID 885; active means well fitted curve in the direction sought with a large enough effect; an effect the other way counts as inactive or inconclusive; further: nearly all actives have a fitted effect of over 65% in size); conditions: recombinant CYP3A4, Luciferin-PPXE luminescence, 60 min; series mostly up to 11.4 µM
Method in brief: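 Using 20nM recombinant human CYP3A4 in potassium phosphate (200mM), substrate Luciferin-PPXE at 25uM, luminescent luciferin detection followed a 60-min RT NADPH reaction; data scaled to 57 uM ketoconazole.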

[12] = Stat Signaling Pathway (AID 446); conditions: ME-180 SIE beta-lactamase reporter, IL-6 stimulated, 5 h; at 7.69 µM (top of the series) unless noted;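 further: ME-180 cervical cancer cells given 40 pM IL-6 alongside compound; SIE-controlled beta-lactamase reporter measured as 460/530 nm FRET emission ratio; on the % scale 0 is the no-effect control and ±100 the full control effect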
Method in brief: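 Overnight-plated ME-180 cells bearing a STAT Inducible Element beta-lactamase reporter; 5 h co-exposure to compound and 40 pM IL-6; values normalized to 300 pM IL-6 and 125 nM JAK inhibitor controls.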

[13] = target: Cytochrome P450 2C19 (Homo sapiens) (UniProt P33261); assay: qHTS Assay for Inhibitors and Substrates of Cytochrome P450 2C19 (AID 899; active means well fitted curve in the direction sought with a large enough effect; an effect the other way counts as inactive or inconclusive; further: nearly all actives have a fitted effect of over 60% in size; further: potency means the concentration at half of the fitted maximal effect); conditions: recombinant CYP2C19, luciferin-H EGE luminescence; series mostly up to 11.4 µM
Sequence of Cytochrome P450 2C19 (Homo sapiens) (P33261 whole entry, looked up): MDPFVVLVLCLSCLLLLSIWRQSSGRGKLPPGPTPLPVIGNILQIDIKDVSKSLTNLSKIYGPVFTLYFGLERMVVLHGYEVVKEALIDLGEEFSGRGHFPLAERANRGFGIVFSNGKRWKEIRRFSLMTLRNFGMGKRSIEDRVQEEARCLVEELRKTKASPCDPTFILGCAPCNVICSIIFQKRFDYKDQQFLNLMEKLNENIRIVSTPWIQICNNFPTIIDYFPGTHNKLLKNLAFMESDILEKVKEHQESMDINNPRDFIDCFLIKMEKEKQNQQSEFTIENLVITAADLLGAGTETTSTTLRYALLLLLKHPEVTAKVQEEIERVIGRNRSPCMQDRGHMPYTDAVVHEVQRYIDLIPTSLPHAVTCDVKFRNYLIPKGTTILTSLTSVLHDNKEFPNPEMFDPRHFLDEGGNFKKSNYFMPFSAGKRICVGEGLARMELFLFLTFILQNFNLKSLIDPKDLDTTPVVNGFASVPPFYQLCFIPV
Method in brief: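 Luminescence readout of luciferin formed from 10uM Luciferin-H EGE (KM level) by 5 nM CYP2C19 in 50mM KPO4. 60 min NADPH-driven reaction at 37C after 10 min compound preincubation; data scaled to 57uM ketoconazole inhibition.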

[14] = qHTS Assay for Identification of Small Molecule Agonists for Hypoxia Response Element Signaling Pathway (AID 914; active means well fitted activation curve with a large enough effect in the signal ratio, with a control signal flat, not every such curve was filed as active; the % refers to the signal ratio; further: % of control where 0% means no effect); conditions: ME-180 (cervical carcinoma) HRE-bla reporter, beta-lactamase ratio, CoCl2, 17 h; activation: stronger effect = higher value
Method in brief: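 Compounds in a titration series were added to ME-180 reporter cells alongside an EC50 level of CoCl2. After 17 hours, beta-lactamase activity was read as the 460nm/530nm emission ratio of CCF4, giving AC50 values.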

[15] = target: Cytochrome P450 2C9 (Homo sapiens) (UniProt P11712); assay: qHTS Assay for Inhibitors and Substrates of Cytochrome P450 2C9 (AID 883; active means well fitted curve in the direction sought with a large enough effect; an effect the other way counts as inactive or inconclusive; further: potency means the concentration at half of the fitted maximal effect; nearly all actives have a fitted effect of over 60% in size); conditions: recombinant CYP2C9, luciferin-H luminescence, 60 min; series mostly up to 11.4 µM
Sequence of Cytochrome P450 2C9 (Homo sapiens) (P11712 whole entry, looked up): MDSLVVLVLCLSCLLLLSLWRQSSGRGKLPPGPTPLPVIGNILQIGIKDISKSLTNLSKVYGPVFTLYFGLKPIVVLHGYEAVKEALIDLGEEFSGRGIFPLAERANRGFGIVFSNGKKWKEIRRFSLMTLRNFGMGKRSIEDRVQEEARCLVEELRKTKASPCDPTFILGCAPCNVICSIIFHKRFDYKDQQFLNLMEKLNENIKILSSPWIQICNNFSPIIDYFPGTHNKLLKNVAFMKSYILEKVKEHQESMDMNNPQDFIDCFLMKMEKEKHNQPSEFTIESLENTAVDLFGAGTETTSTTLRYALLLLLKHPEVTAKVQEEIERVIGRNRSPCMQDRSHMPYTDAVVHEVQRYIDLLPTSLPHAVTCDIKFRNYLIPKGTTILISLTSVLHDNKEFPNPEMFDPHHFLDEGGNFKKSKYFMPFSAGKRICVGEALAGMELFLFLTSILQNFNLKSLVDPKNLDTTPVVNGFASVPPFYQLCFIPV
Method in brief: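 Luminescent read-out of deoxyluciferin hydroxylation, normalized to 57uM sulphaphenazole (AC100). Reaction: 10nM enzyme, 100uM Luciferin-H (equal to KM), 25mM KPO4, 10 min compound preincubation, then 60 min with NADPH regeneration, both at 37C.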

Structure (SMILES) | Potency [1] [µM] | activity change, negative = inhibition [2] [%] | Potency [3] | activity change, negative = inhibition [4] [%] | Potency [5] [µM] | Potency [6] [µM] | Potency [7] | Potency [8] | Potency [9] | Potency [10] | Potency [11] | activity, negative = inhibition [12] [%] | Potency [13] | activation [14] [%] | activity change, negative = inhibition [3] | Potency [15]
c1ccc2c(c1)nnn2CN1CCOCC1 | > 11.4 | 1.95 | inactive | -0.506 | > 46 | > 9.22 | inactive | inactive | inactive | – | – | – | – | – | – | –
CCNc1ncc2nc(C)c(=O)n(Cc3cccc(OC)c3)c2n1 | > 11.4 | -13.2 | 3.16 µM (active) | -2.59 | > 9.22 | > 46 | inactive | inactive | – | 7.94 µM (active) | inactive | – | – | – | – | –
CC1=c2c(oc3cc(O)c(Nc4c(C)cc(O)cc4O)c(C)c23)=CC(=O)C1=Nc1c(C)cc(O)cc1O | > 11.4 | -6.5 | 3.16 µM (active) | -22.3 | > 46 | > 9.22 | – | inactive | – | – | – | – | – | – | – | –
CN(C)CCCN1CCC2(CCC(C(C)(C)C)CC2)CC1 | > 11.4 | -6.54 | inactive | – | > 46 | > 9.22 | inactive | – | – | – | – | 8.08 | – | – | – | –
O=C(O)CSc1ccn(Cc2ccccc2)c1 | > 11.4 | -4.91 | inactive | 1.69 | > 46 | > 9.22 | inactive | inactive | – | – | – | – | inactive | – | – | –
CN(C)CCCN1c2ccccc2Sc2cnccc21 | > 11.4 | 6.06 | 0.501 µM (active) | -14.8 | > 46 | > 9.22 | inactive | inactive | 1.58 µM (active) | 1.58 µM (active) | inactive | – | – | – | – | –
Cn1cnc([N+](=O)[O-])c1SCC(=O)O | > 11.4 | 3.98 | inactive | 3.51 | > 46 | > 9.22 | inactive | inactive | – | – | – | – | inactive | – | – | –
O=C(CSc1nc2ccccc2s1)c1sc2sc3ccccc3[n+]2c1O | > 11.4 | -9.47 | 5.01 µM (active) | 6.64 | > 46 | > 9.22 | inactive | inactive | – | – | – | – | – | -16.9 | – | –
O=C(O)C[C@H](NC(=O)CP(=O)(O)O)C(=O)O.[NH-][C@@H]1CCCC[C@@H]1[NH-].[Pt] | > 11.4 | -4.37 | inactive | – | > 46 | > 9.22 | – | – | – | – | – | -12 | – | – | – | –
Clc1ccc(-c2nnc(-c3cccc4ccccc34)o2)cc1Cl | > 11.4 | -2.21 | 2 µM (active) | 18.6 | > 46 | > 9.22 | inactive | inactive | – | – | – | – | inactive | – | – | –
CN(C)Cc1ccc(-c2cc3onc(-c4ccccc4)c3c(=O)n2C)cc1 | > 11.4 | 12.1 | inactive | – | > 46 | > 9.22 | inactive | inactive | – | – | – | -3.19 | – | – | – | –
O=C(O)/C=C\c1c2ccc(=O)c(O)c-2oc2c(O)c(O)ccc12 | > 11.4 | -8.29 | – | 2.25 | > 46 | > 9.22 | – | inactive | – | – | – | – | – | – | -19.8% [at 2.29 µM] | –
C[N+](C)(C)c1ncnc2c1ncn2[C@@H]1CCCCO1 | > 11.4 | 10.7 | – | 5.08 | > 46 | > 9.22 | inactive | inactive | – | – | – | – | inactive | – | 2.3% [at 2.29 µM] | –
COC(=O)CC[C@@H](C)[C@H]1CC[C@H]2[C@H]3CC[C@H]4C[C@@H]5CC[C@@]4(C)C3(O5)[C@@H](Br)[C@@H](Br)[C@@]12C | > 11.4 | 21.4 | inactive | 8.56 | > 46 | > 9.22 | – | inactive | – | – | inactive | – | – | – | – | 2.51 µM (active)
Cc1cc(C)c2c(SCc3ccc(Cl)cc3Cl)nc(N)nc2n1 | > 11.4 | 0.307 | 3.16 µM (active) | -14.4 | > 46 | – | inactive | inactive | – | – | – | – | – | – | – | –
COc1ccccc1CCn1c(=O)c(-c2ccc(F)cc2)nc2cncnc21 | > 11.4 | -8.06 | 1 µM (active) | -26.6 | > 9.22 | > 46 | inactive | – | – | 3.98 µM (active) | inactive | – | 0.316 µM (active) | – | – | –
